Measurements reported in PubChem BioAssay (EPA / NIEHS).
The source made the active and inactive calls. The calls were made as follows: active = hit-call score of the fitted dose curve at least 0.9, where 1 is the maximum; inactive = score below 0.9.

What follows are molecules tested on Bcl-2 (BID) gene, BID (gene 637) (assay: LTEA_HepaRG_BID: Life Technologies and Expression Analysis (LTEA) Assay for Bcl-2 (BID) gene using HepaRG (AID 2283476)). Conditions: mRNA level, 48 h; actives raise or lower the signal.
Experimental: LTEA_HepaRG is a cell based, multiplexed-readout assay that uses HepaRG, a human liver cell line, with measurements taken at 48 hours after chemical dosing on a 96-well plate.LTEA_HepaRG_BID is one of 102 assay component(s) measured in the LTEA HepaRG cell culture assay. It is a marker of Cell proliferation, survival, death.Data from the assay component LTEA_HepaRG_BID was analyzed into 1 endpoint. This assay endpoint, LTEA_HepaRG_BID, was analyzed with bidirectional fitting relative to DMSO as the negative control and baseline of activity. Using a type of inducible reporter, measures of mRNA induction for gain or loss-of-signal activity can be used to understand regulation of transcription factor activity. To generalize the intended target to other relatable targets, this assay endpoint is annotated to the cell cycle intended target family, where the subfamily is Cell proliferation, survival, death.
A total of 1060 chemcials from the ToxCast library were tested in eight-point concentration-response experiments. Cell culture and cytotoxicity assays were conducted at Thermo Fisher Scientific's Custom Services facility (Madison, WI). A single lot of human HepaRG cells (Thermo Fisher Scientific, Frederick, MD) was used for the cell culture experiments. 96-well format collagen type I coated plates of human HepaRG cells were prepared using established methods. Briefly, cryopreserved HepaRG cells were thawed, plated at a density of approximately 100,000 cells/well in HepaRG Thaw, Plate, and General Purpose media (HPRG770, Thermo Fisher Scientific), and incubated for 48 hours. 0.5% DMSO was selected as vehicle control to balance the requisite need of DMSO in HepaRG cultures to maintain differentiation (for example, baseline metabolism, proportions of hepatocytes vs. cholangiocytes), while enabling further hepatic receptor pathway activation (for example, PXR and CAR) in response to chemical exposure. 48 hours after plating, the culture medium was replaced with HepaRG Serum-Free Incudtion Media. Cells were exposed to each test chemical in duplicate and maintained in CO2 incubators for another 48 hours. Chemical plates were thawed to room temperature and 200x concentrations of treatment groups were prepared. 8-point conentration-reponse curves were made with the highest exposure at 100 uM, followed by half-log dilutions, all in 0.5% DMSO. Each test plate contained variouse controls, induction positive controls (1mM phenobarbital), cytotoxicity positive controls ([…] aflatoxin B1), vehicle controls (0.5% DMSO), and total lysis controls (0.5% DMSO). Cell morphology images were taken using an Essen IncuCyte FLR automated microscope, with six 96-well plates imaged in about 24 minutes. Images were captured and exported and JPEG files. Spent culture media was transfered to black-well plates for the LDH assay, and remaining media was sorted at -80 C for later use. Cells were treated with RLT buffer and frozen until shipped for gene expression analysis. Total RNA was isolated from the cell suspension in 75 uL of Buffer RLT (Qiagen, Germantown, MD 20874) by Quintiles/Expression Analysis (Durham, NC) using a custom isolation procedure. Total RNA from each plate well was transferred to a preamplification plate. Fluidigm's 96.96 Dynamic ArrayTM (Fluidigm, Amsterdam, the Netherlands) technology was used for gene expression analyses by quantitative reverse transcription polymerase chain reaction (qRT-PCR, performed by Quintiles/Expression Analysis, Durham, NC)89. Standard TaqManTM Assays (Applied Biosystems/ThermoFisher Scientific, Foster City, CA) were used to assess the expression of 93 genes selected based on their selectivity and sensitivity to important hepatic receptors known to be modulated by environmental chemicals; importance in human hepatocyte functionality; and hepatotoxicity. […]

| Structure (SMILES) | outcome | AC50 |
| --- | --- | --- |
| CC(CO)OC(C)CO (stereo not given) (tested in a mixture with another compound) | inactive | – |
| CCCCCCC(=O)OCC | inactive | – |
| Cc1cccc(C)c1O | inactive | – |
| CCCCCCCCCCCC(=O)OC | inactive | – |
| Cc1ccc(Cl)cc1 | inactive | – |
| COc1ccc2c(c1)c(CC(=O)O)c(C)n2C(=O)c1ccc(Cl)cc1 | inactive | – |
| NCC1(Cc2noc(=O)[nH]2)CCCCC1 | inactive | – |
| CN1CCCC1=O | inactive | – |
| Clc1cc(Cl)c(Cl)cc1Cl | inactive | – |
| CC(=O)C(C)=CC1C(C)=CCCC1(C)C (stereo not given) | inactive | – |
| COc1cc(-c2nc(NC(=O)c3cc4cc(C)cc(C)c4n3CC(=O)O)sc2CCC2CCCCC2)c(OC)cc1Cl | – | 5.4 µM (active) |
| CCc1c(C(=O)NN2CCCCC2)nn(-c2ccc(Cl)cc2Cl)c1-c1ccc(Br)cc1 | inactive | – |
| O=[N+]([O-])C(CO)(CO)CO | inactive | – |
| Cc1ccc(N(C)C)cc1 | inactive | – |
| C[C@]12C=CC(=O)C=C1CC[C@@H]1[C@@H]2C(=O)C[C@@]2(C)[C@H]1CC[C@]2(O)C(=O)CO | inactive | – |
| CC(C)(C)c1cc(O)c(C(C)(C)C)cc1O | – | 84.3 µM (active) |
| CCCCCCCCCCCCCO | inactive | – |
| CNCc1cc(F)ccc1Oc1ccc(Cl)c(Cl)c1 | inactive | – |
| CCCc1cc(=O)[nH]c(=S)[nH]1 | inactive | – |
| CCCCCCCCCCCCCCCCCC(=O)O | inactive | – |

| Structure (SMILES) | outcome | AC50 |
| --- | --- | --- |
| CCCCCC(=O)O | inactive | – |
| CC(=O)OC/C=C(\C)CCC=C(C)C | inactive | – |
| c1cc(-c2ccncc2)ccn1 | inactive | – |
| Cc1ccc(C)c(O)c1C | inactive | – |
| CCCCC(CC)COC(=O)CC(C(=O)OCC(CC)CCCC)S(=O)(=O)O (stereo not given) | – | 50 µM (active) |
| C[Si]1(C)O[Si](C)(C)O[Si](C)(C)O[Si](C)(C)O1 | inactive | – |
| COC(=O)c1ccc(O)cc1 | inactive | – |
| O=C(O)Cc1ccccc1Nc1c(Cl)cccc1Cl | inactive | – |
| Cc1c(C(=O)O)c(O)cc2c1C(=O)c1c(O)c([C@@H]3O[C@H](CO)[C@@H](O)[C@H](O)[C@H]3O)c(O)c(O)c1C2=O | inactive | – |
| CCOc1ccc2c(c1)C(C)=CC(C)(C)N2 | inactive | – |
| CCCCCCCCCCO | inactive | – |
| O=c1c(O)c(-c2ccc(O)c(O)c2)oc2cc(O)cc(O)c12 | inactive | – |
| CN[C@H]1CC[C@@H](c2ccc(Cl)c(Cl)c2)c2ccc(S(N)(=O)=O)cc21 | inactive | – |
| NC(=O)Cn1c(=O)cc(CCN2CCN(c3nccc4sccc34)CC2)c2ccc(F)cc21 | inactive | – |
| Cc1ccccc1Cl | inactive | – |
| Nc1ccccc1N | inactive | – |
| CCCCCCOCCO | inactive | – |
| C1CCC(SSC2CCCCC2)CC1 | inactive | – |
| COc1cc(S(=O)(=O)O)c(C)cc1N=Nc1c(O)ccc2cc(S(=O)(=O)O)ccc12 | inactive | – |
| CC(C)c1ccc(C(=O)N=C(N)N)cc1S(C)(=O)=O | – | 0.367 µM (active) |
